{"source": "paper PMC6919601", "about": "“Identification of Plasmodium dipeptidyl aminopeptidase allosteric inhibitors by high throughput screening” (PLoS ONE, 2019)", "note": "Out of some 110,000 compounds screened, about 230 (0.21%) showed an effect of 50% or more. This excerpt belongs to a sample that is enriched for strong results.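 Further: 30 min substrate incubation versus DMSO and 10 µM JCP410 controls.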"}
{"target": "DPAP1 (Plasmodium falciparum, UniProt Q8IIJ9)", "sequence (Q8IIJ9 whole entry, looked up)": "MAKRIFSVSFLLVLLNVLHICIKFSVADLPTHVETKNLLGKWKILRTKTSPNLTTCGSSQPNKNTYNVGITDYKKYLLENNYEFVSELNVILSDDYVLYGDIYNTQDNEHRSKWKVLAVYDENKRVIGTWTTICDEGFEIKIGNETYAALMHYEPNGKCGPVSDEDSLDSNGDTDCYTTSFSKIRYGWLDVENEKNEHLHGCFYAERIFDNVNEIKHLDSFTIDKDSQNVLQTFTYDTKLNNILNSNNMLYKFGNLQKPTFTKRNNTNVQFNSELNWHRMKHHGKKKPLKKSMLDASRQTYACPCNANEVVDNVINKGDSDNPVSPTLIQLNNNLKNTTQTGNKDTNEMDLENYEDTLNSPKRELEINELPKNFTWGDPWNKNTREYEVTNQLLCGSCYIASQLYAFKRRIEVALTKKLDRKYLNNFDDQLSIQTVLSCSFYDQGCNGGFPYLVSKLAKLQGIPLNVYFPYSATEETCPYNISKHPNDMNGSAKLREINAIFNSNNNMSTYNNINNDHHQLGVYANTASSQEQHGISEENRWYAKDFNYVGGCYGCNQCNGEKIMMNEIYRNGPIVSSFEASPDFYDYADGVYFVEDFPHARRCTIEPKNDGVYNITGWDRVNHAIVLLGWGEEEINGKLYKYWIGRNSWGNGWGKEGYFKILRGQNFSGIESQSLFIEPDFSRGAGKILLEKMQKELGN", "assay": "primary screen, percent inhibition; read by cleavage of a fluorogenic dipeptide substrate; higher = more effect of the substance", "set-up": "species or system P. falciparum D10 trophozoite lysates; single well", "units": {"% Inhibition @ 10 uM": "%"}}
{"smiles": "N#CC1=C2SCN(Cc3ccco3)CN2C(=O)CC1c1cccs1", "note": "(centres unmarked)", "% Inhibition @ 10 uM": 47.7}
{"smiles": "Cc1cccc(CN2CCCC(O)C2)c1", "note": "(centres unmarked)", "% Inhibition @ 10 uM": -0.828}
{"smiles": "O=C(c1ccco1)N1CCN(c2nc3ccccc3n3nnnc23)CC1", "% Inhibition @ 10 uM": 2.76}
{"smiles": "CN(C)c1ccc(/C=C(\\C#N)c2nc(-c3ccc(-c4ccccc4)cc3)cs2)cc1", "% Inhibition @ 10 uM": 5.77}
{"smiles": "CCOC(=O)/C(C#N)=C/c1c(Oc2cccc(C)c2C)nc2ccccn2c1=O", "% Inhibition @ 10 uM": 77.8}
{"smiles": "c1ccc(CC2CCN(c3ncnc4sc5c(c34)CCCC5)CC2)cc1", "% Inhibition @ 10 uM": 2.92}
{"smiles": "CC(C)Cc1c(C#N)c(SCC(N)=O)nc2c1CCCC2", "% Inhibition @ 10 uM": 9.71}
{"smiles": "O=C1/C(=C/c2ccc3nccnc3c2)CN(Cc2ccccc2)C/C1=C\\c1ccc2nccnc2c1", "% Inhibition @ 10 uM": 6.89}
{"smiles": "N#Cc1ccc(-c2cccnc2)nc1SCC(=O)O", "% Inhibition @ 10 uM": -2.45}
{"smiles": "CC(C)Cc1c(C#N)c(N)nc(SCC(=O)c2ccc(-c3ccccc3)cc2)c1C#N", "% Inhibition @ 10 uM": 16.2}
{"smiles": "CCC(Oc1ccccc1)C(=O)Nc1ncccc1Cl", "note": "(centres unmarked)", "% Inhibition @ 10 uM": -3.75}
{"smiles": "Cc1ccc(C2CC(=O)N3CN(CCC(C)C)CSC3=C2C#N)cc1", "note": "(centres unmarked)", "% Inhibition @ 10 uM": 43.8}
{"smiles": "COc1cccc(C2CC(=O)N3CN(Cc4ccco4)CSC3=C2C#N)c1OC", "note": "(centres unmarked)", "% Inhibition @ 10 uM": 18.7}
{"smiles": "Cc1nc2c3ccccc3n3c(CCCC(=O)NC4CCN(Cc5ccccc5)CC4)nnc3n2n1", "% Inhibition @ 10 uM": 2.04}
{"smiles": "Cc1cc(C)c(C#N)c(Cl)n1", "% Inhibition @ 10 uM": 1.27}
{"smiles": "CCOc1cc(C2CC(=O)N3CN(Cc4ccccc4)CSC3=C2C#N)ccc1O", "note": "(centres unmarked)", "% Inhibition @ 10 uM": 19.8}
{"smiles": "CCCCCCc1cc2cc(C#N)c(=O)oc2cc1O", "% Inhibition @ 10 uM": 67.5}
{"smiles": "CCOc1ccc(-c2cn3ncsc3n2)cc1", "% Inhibition @ 10 uM": 2.41}
{"smiles": "CCCC(=O)n1nc2c3c(cccc31)C(=O)c1ccccc1-2", "% Inhibition @ 10 uM": -2.75}
{"smiles": "Cc1c(CNC2CCCc3ccccc32)c(C(=O)O)c(C)n1Cc1ccc(F)cc1", "note": "(centres unmarked)", "% Inhibition @ 10 uM": -5.49}
{"smiles": "COc1ccc(C2=N/C(=C\\c3cccc(C(F)(F)F)c3)C(=O)O2)cc1OC", "% Inhibition @ 10 uM": 6.11}
{"smiles": "CCCCN(C)CCNC(=O)c1cc2cc3cc(OC)ccc3nc2s1", "% Inhibition @ 10 uM": 83.9}
{"smiles": "Cc1nc2c3ccccc3n3c(CCCC(=O)O)nnc3n2n1", "% Inhibition @ 10 uM": -2.92}
{"smiles": "COc1ccc(Br)cc1CNC(=O)c1ccc2c(c1)ncn2C1CCCC1", "% Inhibition @ 10 uM": 3.66}
{"smiles": "CCc1c(C#N)c(SCC(=O)OC)nc2c1CCC2", "% Inhibition @ 10 uM": 4.16}
{"smiles": "CN1CCN(S(=O)(=O)c2ccccc2)CC1", "% Inhibition @ 10 uM": -0.127}
{"smiles": "CCN(CC)CCCNc1cnnc2c(Cl)cccc12", "% Inhibition @ 10 uM": -4.4}
{"smiles": "COc1ccc(CN2CSC3=C(C#N)C(c4cccs4)CC(=O)N3C2)cc1", "note": "(centres unmarked)", "% Inhibition @ 10 uM": 50.8}
{"smiles": "CCCCOC1CS(=O)(=O)CC1OCCCC", "note": "(centres unmarked)", "% Inhibition @ 10 uM": -5.28}
{"smiles": "COc1ccc(-n2c(=S)[nH]c3sc4c(c3c2=O)CCC4)cc1", "% Inhibition @ 10 uM": 84.1}
{"smiles": "COc1ccc(S(=O)(=O)N2CCSC2c2ccccc2Cl)cc1", "note": "(centres unmarked)", "% Inhibition @ 10 uM": 68.6}
{"smiles": "Cn1c2ccccc2c2cnn(CC(=O)N3CCN(c4ncccn4)CC3)c(=O)c21", "% Inhibition @ 10 uM": 53.7}
{"smiles": "COc1cc(C2=N/C(=C\\c3ccc(C(C)(C)C)cc3)C(=O)O2)cc(OC)c1OC", "% Inhibition @ 10 uM": 84.3}
{"smiles": "c1ccc(CC2CCN(Cc3ccco3)CC2)cc1", "% Inhibition @ 10 uM": -2.56}
{"smiles": "CCOc1cc(/C=C2/NC(=O)N(CC(=O)Nc3cccc(C)c3)C2=O)cc(Cl)c1O", "% Inhibition @ 10 uM": 2.44}
{"smiles": "Nn1c(S)nnc1-c1ccccc1", "% Inhibition @ 10 uM": 1.63}
{"smiles": "N#CC1=C2SCN(Cc3ccco3)CN2C(=O)CC1c1ccc(Cl)cc1", "note": "(centres unmarked)", "% Inhibition @ 10 uM": 42.2}
{"smiles": "COc1ccc2c(c1)CCC1C2=NN(/C(C)=C/C(C)=O)C1c1ccc([N+](=O)[O-])cc1", "note": "(centres unmarked)", "% Inhibition @ 10 uM": 4.54}
{"smiles": "Nc1c(C(=O)Nc2nccs2)sc2nc(-c3cccs3)cc(C(F)(F)F)c12", "% Inhibition @ 10 uM": 76.8}
{"smiles": "CCS(=O)CCSc1nc(-c2cccs2)cc(-c2ccccc2)c1C#N", "note": "(centres unmarked)", "% Inhibition @ 10 uM": 7.76}
{"smiles": "COc1ccc(/C=C/C(=O)N2c3ccccc3C(C)(c3ccccc3)CC2(C)C)cc1", "note": "(centres unmarked)", "% Inhibition @ 10 uM": 56.6}
{"smiles": "c1ccc(-c2nc3c4cnn(-c5ccccc5)c4ncn3n2)cc1", "% Inhibition @ 10 uM": -6.09}
{"smiles": "CCCC1CCC(C2=N/C(=C\\c3cc(OC)c(OC)cc3OC)C(=O)O2)CC1", "note": "(centres unmarked)", "% Inhibition @ 10 uM": -3.33}
{"smiles": "CCSc1nc(=O)n(-c2ccccc2)c(C)c1C(C)=O", "% Inhibition @ 10 uM": -5.51}
{"smiles": "Cc1ccc(C)c(-c2csc(Nc3ccc(C)c(Cl)c3)n2)c1", "% Inhibition @ 10 uM": 0.912}
{"smiles": "CC(c1ccccc1)N1CSC2=C(C#N)C(c3cccs3)CC(=O)N2C1", "note": "(centres unmarked)", "% Inhibition @ 10 uM": 68}
{"smiles": "CC(C)Cc1c(C#N)c(N)nc2sc(C#N)c(N)c12", "% Inhibition @ 10 uM": 5.2}
{"smiles": "COc1ccccc1NC(=O)C1=C(C)N=C2CCCC(O)=C2C1c1ccc(OC)c(OC)c1", "note": "(centres unmarked)", "% Inhibition @ 10 uM": 2.51}
{"smiles": "CC(NC(=O)c1noc2c1COc1ccccc1-2)c1ccc2c(c1)OCCO2", "note": "(centres unmarked)", "% Inhibition @ 10 uM": 21.3}
{"smiles": "O=C1N=C(N2CCN(Cc3ccccc3)CC2)S/C1=C\\c1cccc(O)c1", "% Inhibition @ 10 uM": 51}
{"smiles": "O=C(Nc1cnn(Cc2ccccc2)c1)C1CCCC1", "% Inhibition @ 10 uM": -1.78}
{"smiles": "COc1ccc(Cl)cc1C(=O)Nc1ccc(Br)c(C)n1", "% Inhibition @ 10 uM": 70.4}
{"smiles": "CC(C)(C)c1ccc(C(CC(=O)O)NS(=O)(=O)Cc2ccccc2)cc1", "note": "(centres unmarked)", "% Inhibition @ 10 uM": 2.72}
{"smiles": "COc1cccc(C2CC(=O)N3CN(C4CCCCC4)CSC3=C2C#N)c1OC", "note": "(centres unmarked)", "% Inhibition @ 10 uM": 21.8}
{"smiles": "O=C(NCc1ccc2c(c1)OCO2)c1cc(-c2ccccc2F)no1", "% Inhibition @ 10 uM": -2.07}
{"smiles": "CC(C)(C)n1ncc2c(=O)n(Cc3c(F)cccc3Cl)cnc21", "% Inhibition @ 10 uM": -1.75}
{"smiles": "N=C1S/C(=C\\c2c[nH]nc2-c2ccccc2)C(=O)N1c1nccs1", "% Inhibition @ 10 uM": 11.2}
{"smiles": "CCCc1nc(N)c(C#N)c(-c2ccccc2)c1CC", "% Inhibition @ 10 uM": -0.631}
{"smiles": "CN(C)c1ccc(NC(=O)NC2CCCCC2)cc1", "% Inhibition @ 10 uM": -12.2}
{"smiles": "CCOC(=O)c1cc(C)n(CC2CCC(C(=O)Nc3cccc(C)n3)CC2)c1C", "note": "(centres unmarked)", "% Inhibition @ 10 uM": -0.943}
{"smiles": "CCn1ccnc1C(O)(c1ccccc1)c1ccc(C)cc1", "note": "(centres unmarked)", "% Inhibition @ 10 uM": 4.67}
{"smiles": "CS(=O)(=O)c1sc2nc(-c3cccs3)cc(-c3ccccc3)c2c1N", "% Inhibition @ 10 uM": 64.2}
{"smiles": "COC(=O)Nc1ccc(S(=O)(=O)N2CCN(c3ccccc3OC)CC2)cc1", "% Inhibition @ 10 uM": -5.13}
{"smiles": "Cc1ccc(C)n1-c1nnc(N2CCC(C(=O)NCCc3ccc(Cl)cc3)CC2)s1", "% Inhibition @ 10 uM": -4.04}
{"smiles": "OC(c1ccccc1)c1nc2ccccc2n1CCc1ccccc1", "note": "(centres unmarked)", "% Inhibition @ 10 uM": -2.92}
